# Measured values reported in PubChem BioAssay (NCATS).
# Inconclusive results are not listed. Calls of active or inactive are those of the source. Calls follow the shape of the dose curve; as a rule, active = well fitted activation curve with a large enough effect in the main read-out, with a control signal flat (not every such curve was filed as active); inconclusive = small, poorly fitted or top-dose-only effect, or effect the other way, or a change in a side signal; inactive = flat fitted curve, though single readings scatter.
# Molecular target: 3',5'-cyclic-AMP phosphodiesterase 4B (Homo sapiens) (UniProt Q07343)
# Test: qHTS Assay for Inhibitors of PDE-IV (AID 607)
# Details: HEK293 ACTOne CNG channel cells, membrane potential fluorescence; series mostly up to 22.9 µM
# How it was run: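 HEK293 ACTOne cells with CNG channel (1000/well), endogenous PDE4; membrane potential dye, compounds up to 22.9 uM final. Fluorescence Ex 535/Em 590; RO 20-1724 (100 uM final) as reference.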
# Sequence of 3',5'-cyclic-AMP phosphodiesterase 4B (Homo sapiens) (Q07343 whole entry, looked up): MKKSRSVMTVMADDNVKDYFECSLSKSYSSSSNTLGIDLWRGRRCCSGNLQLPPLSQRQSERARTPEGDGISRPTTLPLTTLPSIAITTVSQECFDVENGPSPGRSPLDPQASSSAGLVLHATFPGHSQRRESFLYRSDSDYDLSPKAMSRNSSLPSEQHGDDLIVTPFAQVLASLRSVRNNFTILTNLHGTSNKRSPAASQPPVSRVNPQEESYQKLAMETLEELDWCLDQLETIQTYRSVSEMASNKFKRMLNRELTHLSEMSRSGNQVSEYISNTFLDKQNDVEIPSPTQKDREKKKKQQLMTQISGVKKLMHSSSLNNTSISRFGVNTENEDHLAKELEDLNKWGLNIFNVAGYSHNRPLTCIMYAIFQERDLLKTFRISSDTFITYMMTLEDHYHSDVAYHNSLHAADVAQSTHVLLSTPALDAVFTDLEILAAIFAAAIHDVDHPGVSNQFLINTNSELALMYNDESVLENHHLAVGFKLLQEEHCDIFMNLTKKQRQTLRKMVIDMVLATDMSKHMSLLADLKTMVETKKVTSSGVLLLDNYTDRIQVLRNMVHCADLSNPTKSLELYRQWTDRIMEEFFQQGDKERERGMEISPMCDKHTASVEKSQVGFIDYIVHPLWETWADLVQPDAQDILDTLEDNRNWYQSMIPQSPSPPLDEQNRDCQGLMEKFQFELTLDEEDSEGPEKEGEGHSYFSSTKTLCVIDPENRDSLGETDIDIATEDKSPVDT
row,Compound,outcome
1,CN(C)c1nc(N)c(C(=O)N=C(N)N)nc1Cl,inactive
2,NCCSSCCN,inactive
3,Cn1c(=O)c2[nH]c(-c3ccccc3)nc2n(C)c1=O,inactive
4,Clc1ccccc1-c1nc(-c2ccncc2)no1,inactive
5,CC1(C)CCC=[N+]1[O-],inactive
6,O=C1C(SCCO)=C(SCCO)C(=O)c2ccccc21,inactive
7,COc1ccccc1N1CCN(CCCCNS(=O)(=O)c2cccc3c(N(C)C)cccc23)CC1,inactive
8,NCCCCCCCCCCN,inactive
9,N.N.O=C(O)C1(C(=O)O)CCC1.[Pt],inactive
10,O=S(=O)(c1cccc2c(I)cccc12)N1CCCNCC1,inactive
11,N=c1ccn2c(n1)O[C@H]1[C@H](O)[C@@H](CO)O[C@H]12,inactive
12,CCCCN1CCC(n2c(=O)[nH]c3ccccc32)CC1,inactive
13,CC(C)Cc1ccc([C@H](C)C(=O)O)cc1,inactive
14,Cn1cc(C2=C(c3ccc(Cl)cc3Cl)C(=O)NC2=O)c2ccccc21,inactive
15,COc1cccc(C(=O)NCCN2CCN(c3ccc(Cl)cc3)CC2)c1,inactive
16,COc1cc2c(CCNC(C)=O)c[nH]c2cc1Cl,inactive
17,C[N+]1(C)CCC(OC(=O)C(c2ccccc2)c2ccccc2)CC1,inactive

row,Compound,outcome
1,COC(=O)c1c(C)[nH]c(C)c1C(=O)c1ccccc1Cc1ccccc1,inactive
2,COc1ccccc1CNCCCCCCNCCCCCCCCNCCCCCCNCc1ccccc1OC,inactive
3,Fc1ccc(C(OCCCc2cnc[nH]2)c2ccc(F)cc2)cc1,inactive
4,CCCCCCCC/C=C\CCCCCCCC(=O)NCCO,inactive
5,NC(N)=NC(=O)c1nc(Cl)c(N2CCCCCC2)nc1N,inactive
6,Oc1cc2c(cc1O)CN(C(=S)NCCc1ccc(Cl)cc1)CCC2,inactive
7,CN1[C@@H]2CC[C@H]1CC(OC(c1ccccc1)c1ccccc1)C2 (stereo partly drawn),inactive
8,N[C@H](CCCP(=O)(O)O)C(=O)O,inactive
9,Cc1cc(NC(=O)Nc2ccc3c(ccn3C)c2)sn1,inactive
10,O=C(c1cc(O)c(O)c([N+](=O)[O-])c1)c1ccccc1F,inactive
11,O=C(O)c1cc(=O)c2c(Cl)cc(Cl)cc2[nH]1,inactive
12,CCCn1c(=O)c2[nH]c(-c3ccc(OCC(=O)NCCN)cc3)nc2n(CCC)c1=O,inactive
13,c1ccc(-c2ccccn2)nc1,inactive
14,N=C(N)SCCc1ccc(CCSC(=N)N)cc1,inactive
15,N#C/C(=C\c1ccc(O)c(O)c1)C(=O)NCCCc1ccccc1,inactive
16,NC(=O)C(=O)O,inactive
